Assay outcomes deposited in PubChem BioAssay by National Center for Advancing Translational Sciences (NCATS).
HepG2 tox – HepG2 cytotoxicity, counter-screen for TGF-b inhibitors; Potency, µM (series often up to 46.1 µM), inactives show at the highest dose activity change, negative = cytotoxicity, most hits filed as cytotoxic; hit rate 0.76% among 410,000; HepG2 CAGA-GFP viability, ATP luminescence, 18 h
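CellTiter-Glo luminescence gave cytotoxicity after 18 hours at 37 degrees C. The cells were HepG2 CAGA-GFP in 1% FBS DMEM, stimulated with 500 pg/mL TGF-beta after compound addition. %Activity was normalised to no-cell wells (complete cell-killing) and DMSO (no toxicity), and curves were fitted and classified.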
HT1080 IDH1KD tx – HT-1080 IDH1 knockdown cell toxicity (counter line); hit rate 2% among 360,000; AID 686971; Potency, µM (titrated, usually from 46.1 µM), inactives show at the highest dose activity, negative = toxicity, hits mostly cytotoxic; HT-1080 IDH1 knockdown viability, ATP luminescence, 48 h;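 also: 0% = DMSO wells and -100% = cell-free medium wells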
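IDH1KD HT-1080 cells, 750/well, RPMI + 5% FBS; compound pinned after 2 h settling; 48 h, 37 °C; CellTiter-Glo luminescence; % activity normalised to DMSO and no-cell wells; curves fitted, classed by r2 and efficacy.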
TDP1 cell noCPT – qHTS for Inhibitors of human tyrosyl-DNA phosphodiesterase 1 (TDP1): qHTS in cells in absence of CPT. DT40 Tdp1-/- hTDP1 cells, no CPT, ATP luminescence, 48 h. Potency, µM (titrated, usually from 46.2 µM), for the others: top-dose activity change, negative = growth inhibition, hits mostly inhibitors. hit rate 15% among 420,000. AID 686978, 2013; also: % is scaled to controls: 0 for no effect and ±100 for the full control effect; nearly all actives have a fitted effect of over 55% in size
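Readout: luminescence from CellTiter-Glo after 30 min in the dark at RT. Cells: DT40 Tdp1-/- with stable hTDP1, 400/well. Exposure: compounds alone, ≥48 hr, 37 °C.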
TDP1 cell CPT – growth inhibition of DT40 Tdp1-/-;hTDP1 cells with camptothecin (screen for TDP1 inhibitors) | chicken DT40 Tdp1-/-;hTDP1 cells + 20 nM CPT, ATP luminescence, 48 h | Potency, µM (doses to about 46.2 µM), for inactives: at the top dose activity change, negative = growth inhibition, usual class: inhibitors | hit rate 12% among 420,000 | AID 686979; also: % is scaled to controls: 0 for no effect and ±100 for the full control effect; nearly all actives have a fitted effect of over 55% in size
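Cell growth measured by CellTiter-Glo luminescence after a minimum 48 h, 37 C compound exposure with 20 nM CPT in Tdp1-knockout DT40 cells stably expressing hTDP1, seeded 400/well; qHTS titration format.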
TGFb inhibitor – inhibitors of TGF-b signaling; Potency, µM (top dose mostly 46.1 µM), inactives show at the top dose activity, negative = inhibition, actives largely listed as inhibitors; AID 588855; HepG2 CAGA-GFP TGF-b/SMAD3 reporter, GFP fluorescence, 18 h; TGF-beta stimulated, 500 pg/mL final; hit rate 1.2% among 410,000; also: % is scaled to controls: 0 for no effect and ±100 for the full control effect; nearly all actives have a fitted effect of over 65% in size
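First, reporter cells (HEPG2 CAGA-GFP) rested 2 h at 37 degrees C. Next, compounds were pinned in and TGF-beta added to 500 pg/mL final. After 18 h, GFP was imaged per cell and summed per well.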
HT1080-NT tox – kills 2HG-producing HT-1080-NT fibrosarcoma cells; HT-1080-NT fibrosarcoma viability, CellTiter-Glo ATP luminescence, 48 h; Potency, µM (titrated, usually from 46.1 µM), for the others: top-dose activity, negative = less viability, actives largely listed as cytotoxic; hit rate 1.6% among 360,000; AID 686970;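 also: NT is the 2HG producing partner of a matched IDH1 knockdown line; 0% = DMSO-treated cells and -100% = media-only wells without cells; nearly all actives have a fitted effect of over 55% in size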
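Fibrosarcoma NT cells, 750 per well in 5% FBS RPMI, were exposed to compound for 48 hours. Viability: CellTiter-Glo luminescence.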
* marks the source's active call; other numbers are inactive results; ? = inconclusive; · = no result shown; [ ] = dose if it differs, or a comment. Compounds with a hit are over-represented: about 17% of the library has one in this group of screens. Calls follow the shape of the dose curve; as a rule, active = well fitted curve in the direction sought with a large enough effect; inconclusive = small, poorly fitted or top-dose-only effect, or another doubt; inactive = no such curve, though single readings can be large; an effect the other way counts as inactive or inconclusive. Potency is read from the fitted curve at half-maximal effect.

SMILES	HepG2 tox	HT1080 IDH1KD tx	TDP1 cell noCPT	TDP1 cell CPT	TGFb inhibitor	HT1080-NT tox
Cc1ccc(NS(=O)(=O)c2cc(-c3cc(C)no3)ccc2C)c(Cl)c1	-32%	·	?	?	-22%	·
C#CCN(C[C@@H]1[C@@H](OC(=O)NCC2CCCCC2)[C@@H](OC(=O)NCC2CCCCC2)CN(C(=O)OC(C)C)N1C(=O)OC(C)C)S(=O)(=O)c1ccc(C)cc1	3%	-6%	7.3µM*	9.2µM*	-15%	-2%
O=C(C1CCCCC1)N1CCCC(c2nc(-c3ccc(F)cc3)no2)C1 (stereo unspecified)	-21%	-26%	?	-29%	9%	-6%
Cc1ccc2c(c1)[C@H]1[C@H](CO2)[C@H](c2ccccc2)[C@]2(C)C(=O)Nc3ccc(Cl)cc3C(=O)N12	2%	?	15µM*	?	5%	-17%
CC12CC(O)C3C(CCC4=CC(=O)CCC43C)C1CCC2=CCO (stereo unspecified)	-1%	0%	?	?	0%	-3%
O=C(Nc1cccc(F)c1)N(Cc1ccc(Cl)cc1)CC(O)C(F)(F)F (stereo unspecified)	-59%	?	26µM*	?	?	21µM*
Cc1cc(C)nc(-n2nc(C)c3c2NC(=O)CC3c2ccccc2OC(C)C)n1 (stereo unspecified)	-31%	·	18µM*	16µM*	-32%	·
COc1ncc2nc(-c3ccc(F)cc3)c(=O)n(C3CC3)c2n1	·	·	46%	11%	·	·
Nc1nc(Sc2c([N+](=O)[O-])cc(C(F)(F)F)cc2[N+](=O)[O-])n[nH]1	-117%	?	21µM*	7.3µM*	?	?
CCC(C)NC(=O)c1ccc2nc(-c3ccc(OC)c(OC)c3)c(-c3ccc(OC)c(OC)c3)nc2c1 (stereo unspecified)	-10%	-1%	?	15µM*	-26%	-9%
COc1ccc(S(=O)(=O)N2CCN(C(=O)CC3CC4CCC3C4)CC2)cc1 (stereo unspecified)	1%	-9%	?	-52%	5%	1%
CCOC(=O)CSc1nc2c(sc(=S)n2-c2ccc(CC)cc2)c(=O)[nH]1	-25%	-28%	?	-30%	?	-26%
CCCCc1ccc(NC(=O)CSc2nc(=O)n(CCCN3CCOCC3)c3c2CCC3)cc1	-52%	?	?	?	?	?
Cn1c(N)c(C(=O)COC(=O)C2(c3ccc(Cl)cc3)CCCC2)c(=O)n(C)c1=O	-42%	-25%	12µM*	15µM*	-1%	?
Cc1ccn(-c2cc(O)c(-n3ccc(C)n3)cc2O)n1	-15%	3%	?	-5%	-25%	3%
COc1cccc(Nc2nc(Nc3ccc(Cl)c(C(=O)O)c3)nc(C)c2[N+](=O)[O-])c1	-24%	-1%	-17%	-23%	-15%	-5%
N#Cc1c(N)[nH]c(C(=O)c2ccccc2)c1-c1ccc(Cl)cc1	·	0%	-28%	-28%	·	-5%
O=S(=O)(c1ccc(NC(=S)NCc2cccnc2)cc1)N1CCCCC1	-22%	10µM*	6.5µM*	8.2µM*	?	?
CSc1nc2ccccc2cc1/C=C(\C#N)c1ccccc1	-4%	18µM*	?	?	-3%	?
O=C(CCC(=O)N1CCN(c2cccc(Cl)c2)CC1)N1CCN(c2ccccc2)CC1	-27%	-18%	8.2µM*	18µM*	?	-3%
O=C(Nc1ccc(NC(=O)c2ccc(Cl)cc2Cl)cc1)c1cccs1	-7%	?	-28%	-3%	7%	?
CC(C)(C)c1ccc(C2Sc3ccccc3NC3=C2C(=O)c2ccccc23)cc1 (stereo unspecified)	-31%	·	?	16µM*	?	·
COc1ccc(C2C3=C(CC(C)(C)CC3=O)Nc3cc4c(cc32)OCO4)cc1 (stereo unspecified)	-24%	15%	-9%	0%	-21%	6%
COc1ccc(CCNCc2ccc3c(c2)n(C)c(=O)n3C)cc1OC	0%	·	?	-21%	-9%	·
O=C(CSc1nc(Nc2ccccc2)nc(N2CCOCC2)n1)N1CCc2ccccc21	-50%	-5%	18µM*	?	21%	-6%
SMILES	HepG2 tox	HT1080 IDH1KD tx	TDP1 cell noCPT	TDP1 cell CPT	TGFb inhibitor	HT1080-NT tox
CC(C)CNC(=O)c1ccccc1NC(=O)Nc1ccccc1	-3%	5%	-22%	-6%	-5%	-10%
CCOC(=O)N1CCN(CCC(=O)c2ccc(Cl)cc2)CC1	-59%	-18%	3.3µM*	2.3µM*	?	?
O=C1N(Cc2ccccc2)CC2(Br)COCOC12O (stereo unspecified)	9%	?	3.3µM*	2.3µM*	-2%	7%
O=C(CN(Cc1ccco1)C(=O)c1cccc(Cl)c1)Nc1c(Cl)cc(Cl)cc1Cl	-33%	-18%	?	26µM*	-25%	-4%
Cc1ccc(C(=O)NC(C)c2ccc(F)cc2)cc1 (stereo unspecified)	-2%	11%	-15%	-1%	-16%	9%
CC(C)CN1CCN(Cc2nc3ccccc3s2)CC1CCO (stereo unspecified)	14%	5%	-8%	-1%	-10%	2%
CC(C)Oc1ccc(C(=O)N(Cc2ccc(N(C)C)cc2)Cc2ccco2)cc1	-33%	·	13µM*	?	·	·
Cc1cccc(N2CCN(C(=O)C3CCN(S(=O)(=O)c4cccs4)CC3)CC2)c1C	3%	·	15µM*	21µM*	?	·
N#Cc1ccccc1NC(=O)C(=O)NCC(c1cccnc1)N1CCc2ccccc2C1 (stereo unspecified)	-14%	·	?	?	-7%	·
CCn1c(C(=O)NCCc2ccc(OC)c(OC)c2)cc2sc(Cl)cc21	-21%	·	12µM*	18µM*	?	·
Cc1sc(NC(=O)c2ccco2)c(CN2CCCCC2)c1C	-8%	6%	?	?	-17%	7%
O=C(CSc1ncn[nH]1)Nc1ccc(Cl)c(Cl)c1	6%	-20%	?	1%	-6%	-14%
CN(CCCNC(=O)c1cc2c(=O)n(C)c3ccccc3c2s1)Cc1ccccc1	-25%	·	15µM*	4.6µM*	-5%	·
COc1ccc(-n2cc(-c3ccccc3)[nH]c2=S)cc1	-8%	-1%	16µM*	13µM*	-1%	-2%
